From PubChem BioAssay
NPC1 promoter act – qHTS Assay for NPC1 Promoter Activators; Huh7 NPC1 promoter luciferase reporter, 24 h; Potency, µM (doses to about 9.22 µM), hits mostly activators; 2.4% of 320,000 active; also: nearly all actives have a fitted effect of over 60% in size
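Luminescence read-out of NPC1 promoter-driven luciferase in stably transfected Huh7 cells; compounds delivered in DMSO and left 24 h at 37C, 5% CO2, qHTS titration format.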
SMN2 splice up – qHTS Assay for Enhancers of SMN2 Splice Variant Expression; HEK293 SMN2-luciferase splicing reporter, luminescence, 30-36 h; Potency, µM (top dose mostly 46.1 µM), actives largely listed as activators; 2.8% of 210,000 active; also: nearly all actives have a fitted effect of over 55% in size
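qHTS luciferase splicing reporter: luminescence rises when SMN2 exon 7 is included in transfected HEK293 cells. Compound exposure lasted 30-36 h at 37C, with 4.5 mM final sodium butyrate as control, followed by a ONE-Glo read.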
FLuc modulator – qHTS profiling assay for firefly luciferase inhibitor/activator using purifed enzyme and Km concentrations of substrates (counterscreen for miR-21 project) | Potency, µM (series often up to 57.5 µM), most hits filed as inhibitors | 6.9% of 360,000 active | purified FLuc, Km substrates, luminescence inhibition | AID 588342, 2011 | Luciferin 4-monooxygenase (Photinus pyralis), P08659; also: nearly all actives have a fitted effect of over 55% in size
Target sequence (P08659 whole entry, looked up): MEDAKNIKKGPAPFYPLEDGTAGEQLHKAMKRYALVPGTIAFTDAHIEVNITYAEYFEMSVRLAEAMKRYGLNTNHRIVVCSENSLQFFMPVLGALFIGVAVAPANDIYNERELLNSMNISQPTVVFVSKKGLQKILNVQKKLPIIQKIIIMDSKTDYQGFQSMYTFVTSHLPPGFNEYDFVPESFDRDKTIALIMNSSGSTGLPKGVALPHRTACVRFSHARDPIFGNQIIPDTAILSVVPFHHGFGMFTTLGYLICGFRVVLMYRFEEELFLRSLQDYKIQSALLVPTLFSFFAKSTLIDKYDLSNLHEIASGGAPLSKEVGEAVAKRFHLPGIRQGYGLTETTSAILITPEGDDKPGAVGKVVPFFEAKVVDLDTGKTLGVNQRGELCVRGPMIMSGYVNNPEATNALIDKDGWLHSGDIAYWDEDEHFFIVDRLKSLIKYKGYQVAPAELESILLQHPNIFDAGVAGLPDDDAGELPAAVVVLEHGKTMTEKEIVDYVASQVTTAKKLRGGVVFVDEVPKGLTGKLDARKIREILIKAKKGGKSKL
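Purified P. pyralis luciferase (10nM final) with 10uM D-luciferin and 10uM ATP (Km levels) in 50mM Tris acetate pH 7.5, 10mM Mg acetate, 0.01% Tween-20, 0.05% BSA; qHTS 6-point titration, ~60 µM downward; luminescence read.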
Rab9 prom act – qHTS Assay for Rab9 Promoter Activators. 2.8% of 320,000 active. Huh7 Rab9 promoter-luciferase reporter, luminescence, 24 h. Potency, µM (series often up to 9.22 µM), usual class: activators. AID 485297, 2010; also: nearly all actives have a fitted effect of over 60% in size
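Using Huh7 cells stably transfected with Rab9 promoter–luciferase, compounds were incubated 24 h at 37 °C, 5% CO2; luciferase luminescence was read 10 min after reagent addition.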
ELG1 genotoxic – qHTS screen for small molecules that induce genotoxicity in human embryonic kidney (HEK293T) cells expressing luciferase-tagged ELG1; HEK293T ELG1-luciferase reporter, luminescence, 16 h; Potency, µM (highest dose often 46 µM), usual class: activators; 1.3% of 330,000 active; AID 504466, 2011; also: nearly all actives have a fitted effect of over 60% in size
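HEK293T cells expressing luciferase-tagged ELG1 were treated with compound or DMSO for 16 hr at 37°C. Luciferase activity was then read after 30 min with ONE-Glo at room temperature; rising signal flags genetic stress.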
p53 reactivator – qHTS assay for re-activators of p53 using a Luc reporter; AID 504706, 2011; Potency, µM (doses to about 92.2 µM), hits mostly activators; H1299 p53-A138V BP100-luciferase reporter, luminescence, 24 h; 0.063% of 320,000 active; also: nearly all actives have a fitted effect of over 45% in size
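H1299 (p53-null), stable ts p53-A138V + BP100-Luc; 1000 cells/well, Opti-MEM/10% FBS; cpd 4 pt, 1:5; 24 h, 37 deg C, 5% CO2; detection reagent 10 min RT; luminescence.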
Each line names hits and unclear results; the compound was inactive in the other large screens. Only some compounds are listed: those with a hit (about 7.4% of all), similar ones and a draw of the others. Calls follow the shape of the dose curve; as a rule, active = well fitted curve in the direction sought with a large enough effect; inconclusive = small, poorly fitted or top-dose-only effect, or another doubt; inactive = no such curve, though single readings can be large; an effect the other way counts as inactive or inconclusive.

CN(CC(=O)Nc1ccc(F)cc1)C(=O)COC(=O)CCN1C(=O)C2CC=CCC2C1=O (stereo not given)	none (no result: SMN2 splice up)
CCc1cc2cc(C(=O)Nc3ccccc3F)sc2s1	NPC1 promoter act 2.2µM, SMN2 splice up inconclusive, FLuc modulator 0.76µM, Rab9 prom act 1.8µM, ELG1 genotoxic 1.2µM, p53 reactivator inconclusive
COc1ccc(CCNC(=O)C2COc3ccccc3C2)cc1OC (stereo not given)	none (no result: NPC1 promoter act, SMN2 splice up, Rab9 prom act, ELG1 genotoxic, p53 reactivator)
O=C(Nc1ccc(F)c(Cl)c1)C1CCN(S(=O)(=O)c2ccc3[nH]c(=O)ccc3c2)CC1	none (no result: NPC1 promoter act, SMN2 splice up, Rab9 prom act, ELG1 genotoxic, p53 reactivator)
O=C(/C=C/c1ccccc1Cl)c1ccc(O)cc1	FLuc modulator 9.5µM, p53 reactivator inconclusive (no result: SMN2 splice up)
Cc1c(/C=N/NC(=O)c2ccccc2O)c2ccccn2c1C(=O)c1ccc(F)cc1	FLuc modulator 13.5µM
O=C(Nc1ccc2c(c1)CCC2)Nc1ccccc1F	NPC1 promoter act 0.447µM, FLuc modulator 0.675µM, Rab9 prom act 0.631µM, ELG1 genotoxic 0.411µM, p53 reactivator inconclusive (no result: SMN2 splice up)
CC(=O)N1CCc2cc(S(=O)(=O)NC(Cc3ccccc3)C(=O)Nc3cc(C)ccc3C)ccc21 (stereo not given)	none (no result: NPC1 promoter act, Rab9 prom act, ELG1 genotoxic, p53 reactivator)
CC(NC(=O)C1CCN(C(=O)N2CCOc3ccc(Cl)cc32)CC1)c1ccccc1 (stereo not given)	none (no result: NPC1 promoter act, SMN2 splice up, Rab9 prom act, ELG1 genotoxic, p53 reactivator)
CCCCCc1ccc(-c2cn(CC3CCCCC3)nn2)cc1	NPC1 promoter act inconclusive, Rab9 prom act 2µM (no result: SMN2 splice up, p53 reactivator)
CCCCn1c(N)c(N(CCC(C)C)C(=O)CSc2nnc(Nc3ccccc3)s2)c(=O)[nH]c1=O	FLuc modulator 23.9µM
Cc1cnc2c(c1)C(=O)c1ccccc1-2	none (no result: SMN2 splice up)
O=C(Nc1cccc(-c2nc3ccccc3[nH]2)c1)c1ccco1	FLuc modulator 15µM, p53 reactivator inconclusive
CN(CCOc1ccccc1)C(=O)c1ccc2c(c1)OCO2	FLuc modulator inconclusive, Rab9 prom act inconclusive, p53 reactivator inconclusive (no result: SMN2 splice up)
COc1ccc(Oc2ccc(C(F)(F)F)cc2N)cc1	FLuc modulator 16.9µM, Rab9 prom act inconclusive (no result: SMN2 splice up)
CCOc1ccc(NC(=O)CSc2ccc3ccccc3n2)cc1	none (no result: NPC1 promoter act, Rab9 prom act, ELG1 genotoxic, p53 reactivator)
CC(=O)c1ccc(S(=O)(=O)N2CCN(C(=O)CSC(=S)N3CCCC3)CC2)cc1	none (no result: SMN2 splice up)
CC(C)(C)c1cc(N2CCOCC2)n2ncc(-c3ccc(Cl)cc3)c2n1	FLuc modulator inconclusive (no result: SMN2 splice up)
COc1ccc2c(c1)-c1nc(NC(=O)c3ccco3)sc1CC2	FLuc modulator 19µM, p53 reactivator inconclusive (no result: SMN2 splice up)
COc1ccc(C(=O)OCC(=O)NC2CC2)cc1[N+](=O)[O-]	SMN2 splice up 5.6µM
O=C1c2ccccc2C(=O)N1CCN1CCc2ccccc21	NPC1 promoter act inconclusive, FLuc modulator 13µM, Rab9 prom act inconclusive, ELG1 genotoxic inconclusive, p53 reactivator inconclusive
Cc1ccc(OCC(=O)Nc2cccc(C)n2)c(C)c1	NPC1 promoter act inconclusive, FLuc modulator 4.26µM, Rab9 prom act inconclusive, ELG1 genotoxic 4.11µM, p53 reactivator inconclusive
Cc1ccc(NC(=O)Nc2ccc3c(c2)CCC3)cc1	NPC1 promoter act 2µM, FLuc modulator inconclusive, Rab9 prom act 2µM, ELG1 genotoxic inconclusive (no result: SMN2 splice up)
CC(C)(C)[C@H]1COC(=O)[C@H](NC(=O)OCC2c3ccccc3-c3ccccc32)C/C=C\C[C@@H](CC(=O)N(CCO)Cc2ccccc2)C(=O)N1	none (no result: NPC1 promoter act, SMN2 splice up, FLuc modulator, Rab9 prom act)
Cc1nc2cc(-c3cccc(F)c3)nn2c(C)c1CCC(=O)N1CCN(c2ccccn2)CC1	none (no result: SMN2 splice up)
Oc1ccc(Nc2nc(-c3ccc(Cl)cc3)cs2)cc1	none (no result: NPC1 promoter act, FLuc modulator, Rab9 prom act, ELG1 genotoxic, p53 reactivator)
O=C(Nc1cccc(-c2cnc3ccccc3n2)c1)c1ccccc1	none
Cc1cccc(Nc2nc(-c3ccc(F)c(C)c3)cs2)n1	NPC1 promoter act 3.2µM, FLuc modulator 6µM, Rab9 prom act 4µM, p53 reactivator inconclusive (no result: SMN2 splice up)
